Screening data deposited in PubChem by National Center for Advancing Translational Sciences (NCATS).
Shown are actives, neighbours in structure and some others; about 7.5% of the full set was active somewhere.
FLuc modulator: inhibits or activates purified firefly luciferase, miR-21 counter-screen; P08659; purified FLuc, Km substrates, luminescence inhibition; Potency, µM (highest dose often 57.5 µM), without a hit: top-dose activity change, negative = inhibition, hits mostly inhibitors; actives 6.9% (n = 360,000);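 also: plate controls were vehicle for no effect and reference inhibitor for full effect; nearly all actives have a fitted effect of over 55% in size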
Target sequence (P08659 whole entry, looked up): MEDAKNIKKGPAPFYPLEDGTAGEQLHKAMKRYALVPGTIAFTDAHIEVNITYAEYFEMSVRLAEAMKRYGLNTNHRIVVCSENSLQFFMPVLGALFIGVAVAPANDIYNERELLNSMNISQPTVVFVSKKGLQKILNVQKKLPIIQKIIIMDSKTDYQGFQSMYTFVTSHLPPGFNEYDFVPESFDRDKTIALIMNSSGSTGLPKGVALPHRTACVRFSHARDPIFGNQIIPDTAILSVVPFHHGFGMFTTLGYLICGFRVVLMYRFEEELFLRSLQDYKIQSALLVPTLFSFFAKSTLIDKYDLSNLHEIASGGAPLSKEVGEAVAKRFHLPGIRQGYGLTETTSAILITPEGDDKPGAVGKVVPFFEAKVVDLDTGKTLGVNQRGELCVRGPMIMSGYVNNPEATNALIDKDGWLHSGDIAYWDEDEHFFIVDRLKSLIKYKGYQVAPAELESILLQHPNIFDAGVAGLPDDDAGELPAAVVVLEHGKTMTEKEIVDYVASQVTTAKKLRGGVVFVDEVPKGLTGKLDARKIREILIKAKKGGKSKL
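Purified P. pyralis luciferase, 10 nM final, with Km-level 10 uM D-luciferin and 10 uM ATP in 50 mM Tris acetate pH 7.5, 10 mM Mg acetate, 0.01% Tween-20, 0.05% BSA; 6-point qHTS titration about 60 µM downward; luminescence read.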
SMN2 splice enh: SMN2 splice variant enhancement; AID 1458; HEK293 SMN2-luciferase splicing reporter, luminescence, 30-36 h; actives 2.8% (n = 210,000); Potency, µM (doses to about 46.1 µM), without a hit: at the top dose activity change, positive = activation, usual class: activators; also: % of control where 0% means no effect; nearly all actives have a fitted effect of over 55% in size
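qHTS luciferase splicing reporter: luminescence rises when SMN2 exon 7 is included in transfected HEK293 cells. Compound exposure lasted 30-36 h at 37C, with 4.5 mM final sodium butyrate as control, followed by a ONE-Glo read.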
NPC1 prom act: NPC1 promoter activation; Huh7 NPC1 promoter luciferase reporter, 24 h; actives 2.4% (n = 320,000); AID 485313; Potency, µM (highest dose often 9.22 µM), for the others: at the top dose activation, most hits filed as activators; also: % of control where 0% means no effect; nearly all actives have a fitted effect of over 60% in size
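Compounds in DMSO were transferred onto Huh7 NPC1-luciferase reporter cells pre-incubated 2 h; after 24 h at 37 °C, Amplite reagent was dispensed and luminescence recorded 10 min later.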
Rab9 prom act: activators of Rab9 promoter | Huh7 Rab9 promoter-luciferase reporter, luminescence, 24 h | Potency, µM (titrated, usually from 9.22 µM), for the others: at the top dose activation, negative = inhibition, hits mostly activators | actives 2.8% (n = 320,000); also: % of control where 0% means no effect; nearly all actives have a fitted effect of over 60% in size
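Steps: seed 1500 Huh7 Rab9-luc cells per well, rest 2 h at 37 °C; add compound in DMSO; incubate 24 h; add luciferase reagent, 10 min ambient; read luminescence.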
ELG1 genotoxic: induces genotoxicity in HEK293T cells with luciferase-tagged ELG1. HEK293T ELG1-luciferase reporter, luminescence, 16 h. Potency, µM (doses to about 46 µM), inactives show at the top dose activity change, positive = activation, most hits filed as activators. actives 1.3% (n = 330,000). AID 504466; also: % of control where 0% means no effect; nearly all actives have a fitted effect of over 60% in size
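Genotoxicity was scored as increased ELG1-luciferase reporter signal, measured by ONE-Glo luminescence (30 min, room temperature). Compound or vehicle exposure of the HEK293T reporter cells lasted 16 hr at 37°C.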
Active calls of the source: *; ? = inconclusive; / = no result shown; [ ] = dose if it differs, or a comment. Calls follow the shape of the dose curve; as a rule, active = well fitted curve in the direction sought with a large enough effect; inconclusive = small, poorly fitted or top-dose-only effect, or another doubt; inactive = no such curve, though single readings can be large; an effect the other way counts as inactive or inconclusive. Potency is read from the fitted curve at half-maximal effect.

SMILES | FLuc modulator | SMN2 splice enh | NPC1 prom act | Rab9 prom act | ELG1 genotoxic
Cc1cc(=O)[nH]c(SCC(=O)Nc2nc(-c3ccccc3)c(-c3ccccc3)o2)n1 | 0% | 11% | -1% | 0% | 3%
O=C(Nc1ccc2c(c1)nc1n2CCOC1)c1ccco1 | 13µM* | ? | 1.3µM* | 4µM* | ?
O=C(NCCC1CCCCN1S(=O)(=O)c1ccc(F)cc1)C(=O)Nc1ccccc1 (stereo not drawn) | 2% | / | 1% | 0% | -3%
Cc1cccc(NC(=O)CSCC(=O)N=c2sccn2C)c1 | -5% | / | 6% | -2% | 3%
COc1ccc(CCN(C)CC(O)COc2ccc(C(C)=O)cc2OC)cc1OC (stereo not drawn) | 0% | / | -2% | 4% | -1%
O=Cc1ccc(OCc2ccccn2)cc1 | ? | 16µM* | -1% | -3% | 14%
COc1cccc(NC(=O)Cn2c(=O)n(-c3ccc(CC(=O)NCC4CCCO4)cc3)c(=O)c3ccccc32)c1 (stereo not drawn) | 3% | -7% | / | / | /
COc1cc(CN2CCN(C(=O)c3ccccc3F)CC2)cc(OC)c1OC | 2% | / | -3% | -2% | -8%
Cc1ccc(C(=O)O)cc1NC(=O)CSc1ncnc2sc3c(c12)CCC3 | -15% | / | -1% | 1% | 0%
CCc1onc(C)c1C(=O)Nc1ccc2c(c1)OCO2 | 2% | / | -1% | -6% | 1%
CCCN(CCC)CCNC(=O)CCC(=O)Nc1ccc2nc(N3CCOCC3)cc(C)c2c1 | -1% | / | ? | 3.5µM* | ?
Cc1nn(-c2ccccc2)c(Cl)c1C(=O)Nc1ccc(N2CCOCC2)cc1 | -14% | -6% | 1% | 0% | -7%
O=C(Cc1c(Cl)cccc1Cl)N/N=C/c1cccnc1 | 2% | / | -5% | -2% | 0%
Cc1ccc(-c2cc(C(=O)NCc3ccco3)no2)cc1 | ? | ? | 2.8µM* | 2.2µM* | ?
O=c1sc2ccccc2n1CCOc1ccccc1 | 13µM* | ? | ? | ? | 21µM*
CC(=O)N1CCC(N(Cc2ccco2)C(=O)Nc2cccc(C)c2)CC1 | -1% | / | / | / | /
CN(C)C(=O)[C@H]1C[C@H]1[C@@H](O)[C@H](CO)NC(=O)[C@H](COCc1ccccc1)NC(=O)OC(C)(C)C | 3% | / | 0% | 3.2µM* | -2%
CC(C)(C)c1ccc(OCCC(=O)OCC(=O)NC2CCCCC2)cc1 | 17µM* | / | 1% | 2% | 2%
O=C(Nc1nncs1)c1ccc2c(c1)OCO2 | 15µM* | / | 23% | 30% | ?
COc1ccccc1NC(=O)c1ccc(NC(=O)CSc2nncn2C)cc1 | -1% | 4% | -3% | -2% | 0%
O=C(O)/C=C\C=C/c1ccc2c(c1)OCO2 | / | -7%[9.22 µM] | / | / | /
Cc1ccc2nc(-c3ccc4c(c3)NC(=O)CO4)cn2c1 | 0.85µM* | / | 1.6µM* | 1.1µM* | ?
CC(/C=C/c1ccc(N(C)C)cc1)=N/N=C1/NC(=O)CC(C(=O)Nc2ccc(Cl)cc2)S1 (stereo not drawn) | 7.6µM* | ? | 8% | -2% | 5%
CN1CCc2nc(NC(=O)COc3ccc4ccccc4c3)sc2C1 | 2% | -72% | -3% | 0% | -20%
COc1cccc(C(=O)Nc2nnc(-c3ccccc3)s2)c1OC | 12µM* | / | 2.5µM* | 1.8µM* | ?
SMILES | FLuc modulator | SMN2 splice enh | NPC1 prom act | Rab9 prom act | ELG1 genotoxic
CCc1ccc(NC(=O)c2cc(S(=O)(=O)N3CCCCCC3)ccc2F)cc1 | 4% | / | / | / | /
O=C(/C=C/c1c(Cl)cccc1Cl)n1cccn1 | -5% | 1% | 0% | -4% | ?
Cc1ccc(CN=c2c([N+](=O)[O-])nn(-c3ccc4c(c3)OCCO4)n2O)cc1 | 12µM* | / | ? | ? | ?
O=C1CN(C(=O)c2ccc(S(=O)(=O)N3CCCCC3)cc2)C(c2ccc(F)cc2)c2cc(Cl)ccc2N1 (stereo not drawn) | 1% | 1% | / | / | /
COc1ccc(-n2nc(C(=O)NCC(=O)N3CCN(C)CC3)c3ccccc3c2=O)cc1 | 15µM* | / | -3% | 0% | 4%
CC(=O)Oc1ccc(Oc2ccc(-c3noc(C)n3)cc2)cc1 | ? | ? | 11% | ? | 23µM*
COc1ccccc1CNC(=O)c1nnn(CC(=O)Nc2c(C)cccc2C)c1N | -4% | / | / | / | /
CCOC(=O)c1ccc2nc(C)c3c(c2c1)OC(C)C3 (stereo not drawn) | 3% | -12% | -3% | 1% | 10%
COc1cccc(NC(=O)CSc2nnc(NC(=O)NC3CCCCC3)s2)c1 | 1.5µM* | / | / | / | /
COc1cccc(Nc2cc(-c3ccccc3)nc(C)n2)c1 | 27µM* | / | / | / | /
O=C(CSc1nnc(Nc2ccccc2)s1)NC1CC1 | ? | / | 0% | 0% | 5%
Cn1c(/C=C/c2ccccc2[N+](=O)[O-])nc2ccccc2c1=O | ? | / | ? | ? | 4%
O=C(CCSc1nc2ccccc2o1)Nc1ccccc1 | -4% | / | 1% | 0% | -1%
C=CCSC(=C(C#N)C#N)c1cc2c([nH]1)CCCC2 | -7% | -3% | -8% | -12% | 15%
C/C(=N\Nc1nc(C)cc(-c2ccccc2)n1)c1ccccc1 | 2.7µM* | / | 20% | -6% | -4%
CC(/C=N/Nc1nc2ccccc2[nH]1)=C\c1ccccc1 | 0.67µM* | 2.5µM* | 0.5µM* | 0.4µM* | 0.82µM*
O=c1cc(CSc2ccccc2)[nH]c2ccc(F)cc12 | -11% | / | / | / | /
C/C(=N/OC(=O)c1ccccc1Br)c1ccc(C)cc1 | 2.7µM* | / | 18% | 17% | ?
Cn1c(-c2ccncc2)nc2ccccc21 | 6% | / | 0% | 0% | 7%
CC(/C=C/c1ccc(N(C)C)cc1)=N\N=C1\NC(=O)CC(C(=O)Nc2ccccc2)S1 (stereo not drawn) | 2.4µM* | 16µM* | ? | ? | 8%
CN=c1scc(-c2ccccc2F)n1/N=C/c1ccc(O)c(O)c1O | 0.76µM* | 0.63µM* | ? | ? | 9%
CCN(CC)c1ccc(NC(=O)COC(=O)c2ccc3ccccc3n2)cc1 | 24µM* | 23% | 11% | -4% | 1%
Fc1ccc(-n2ncc3c(N4CCCCCC4)ncnc32)cc1 | 0.95µM* | / | / | / | /
CC(=O)Nc1ccc(S(=O)(=O)NCC2CCC(C(=O)NCc3ccccc3Cl)CC2)cc1 (stereo not drawn) | 2% | / | / | / | /
O=C(CSCc1ccccc1Cl)Nc1ccc2c(c1)OCCO2 | 6.7µM* | 45% | 1.8µM* | 1.6µM* | ?
CCS(=O)(=O)N1CCC(C(=O)Nc2ccc3c(c2)CCC3)CC1 | 0% | / | -4% | 3% | -11%
